Measured values as given in PubChem BioAssay (EPA / NIEHS).
Results filed as inconclusive are left out. The source made the active and inactive calls. How the source made its calls, unless noted: active means hit-call score of the fitted dose curve at least 0.9, where 1 is the maximum; inactive means score below 0.9.

Key:
[1] = read-out: CD38, CD38 (gene 952); test: BSK_SAg_CD38: BioMAP Diversity Plus: SAg Assay for CD38 Biomarker Activity (AID 2283087); settings: primary human HUVEC with PBMC; actives raise or lower the signal
How it was run: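 Measures CD38 on a human endothelial/PBMC co-culture driven by SEB and TSST-1, 24 h after compound exposure, using ELISA with fluorescence detection; DMSO defines baseline for bidirectional curve fitting.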

[2] = read-out: CD40, CD40 (gene 958); test: BSK_SAg_CD40: BioMAP Diversity Plus: SAg Assay for CD40 Biomarker Activity (AID 2283088); settings: primary human HUVEC with PBMC; actives raise or lower the signal
How it was run: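 Compounds were dosed onto a human primary endothelial–PBMC co-culture, and after 24 h CD40 was quantified by ELISA using a fluorescence signal. Activity in either direction was fitted relative to DMSO.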

[3] = read-out: CD69, CD69 (gene 969); test: BSK_SAg_CD69: BioMAP Diversity Plus: SAg Assay for CD69 Biomarker Activity (AID 2283089); settings: primary human HUVEC with PBMC; actives raise or lower the signal;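 on AC50: cell surface CD69 protein quantified by ELISA with fluorescence detection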
How it was run: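 Primary human vascular co-culture (umbilical vein endothelium with peripheral blood mononuclear cells) exposed to test chemical for 24 h. CD69 levels quantified by fluorescence ELISA; DMSO served as negative control for bidirectional fitting.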

[4] = read-out: Monocyte Chemoattractant Protein-1 (MCP1), CCL2 (gene 6347); test: BSK_SAg_MCP1: BioMAP Diversity Plus: SAg Assay for Monocyte Chemoattractant Protein-1 (MCP1) Biomarker Activity (AID 2283090); settings: primary human HUVEC with PBMC; actives raise or lower the signal
How it was run: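 Values derive from bidirectional fitting of ELISA-measured MCP1 against DMSO controls. Readings were taken 24 h after dosing human vascular endothelial cells co-cultured with peripheral blood mononuclear cells under superantigen stimulation.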

[5] = read-out: E-selectin (Homo sapiens) (UniProt P16581); test: BSK_SAg_Eselectin: BioMAP Diversity Plus: SAg Assay for Eselectin Biomarker Activity (AID 2283091); settings: primary human HUVEC with PBMC; actives raise or lower the signal
How it was run: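 Co-culture: HUVEC + PBMC. Dose compound; 24 h. ELISA for E-selectin. Bidirectional fit vs DMSO.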

[6] = read-out: Monokine induced gamma interferon (MIG), CXCL9 (gene 4283); test: BSK_SAg_MIG: BioMAP Diversity Plus: SAg Assay for Monokine induced gamma interferon (MIG) Biomarker Activity (AID 2283092); settings: primary human HUVEC with PBMC; actives raise or lower the signal
How it was run: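 Endothelial cells and PBMC were co-cultured, exposed to test chemicals, and sampled 24 h later. MIG was measured by ELISA, and responses were fitted in both directions relative to DMSO.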

[7] = BSK_SAg_PBMCCytotoxicity: PBMC Cytotoxicity Assessment in the BioMAP Diversity Plus: SAg Assay (AID 2283093); settings: primary human HUVEC with PBMC;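 further: fitted both ways against DMSO so a hit may be loss or gain of signal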;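 on AC50: PBMC superantigen activated with SEB plus TSST-1 one hour after compound addition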
How it was run: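 PBMC viability by Alamar Blue reduction, fluorescence read at 546/580 nm after 6 h dye exposure. Cells were dosed 1 h before SEB plus TSST-1 activation (20 ng/mL final each), then held 90 h; endothelial/PBMC human co-culture.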

[8] = read-out: Interleukin-8 (IL8), CXCL8 (gene 3576); test: BSK_SAg_IL8: BioMAP Diversity Plus: SAg Assay for Interleukin-8 (IL8) Biomarker Activity (AID 2283094); settings: primary human HUVEC with PBMC; actives raise or lower the signal
How it was run: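 HUVEC/PBMC co-culture, 24 h post-dose; IL-8 by ELISA. Gain or loss of signal fitted bidirectionally vs DMSO baseline.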

[9] = BSK_SAg_Proliferation: Cell Proliferation Assessment in the BioMAP Diversity Plus: SAg Assay (AID 2283095); settings: primary human HUVEC with PBMC;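 further: relative cell number as total protein by SRB absorbance in sub-confluent culture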
How it was run: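 HUVEC/PBMC co-culture, 96-well. TCA-fixed (10%), 0.1% SRB stain, A560 at 96 h. Protein content used as viability readout; bidirectional fitting vs DMSO control.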

[10] = BSK_SAg_SRB: Viability Assessment in the BioMAP Diversity Plus: SAg Assay (AID 2283096); settings: primary human HUVEC with PBMC;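 further: cells read one day after compound addition; hits may be either gain or loss of signal compared with DMSO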
How it was run: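 Compounds were added to a human vascular co-culture of umbilical vein endothelium and PBMC. After 24 h, parallel cultures were fixed with 10% TCA, stained with 0.1% sulforhodamine B and read at 560 nm. Gain or loss of signal was fitted relative to DMSO.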

[11] = target: human CYP2A6, CYP2A6 (gene 1548) (UniProt P11509); test: NVS_ADME_hCYP2A6: NovaScreen (NVS) CYP450-related Enzyme Activity (ADME) Assay for human CYP2A6 (AID 2283099; active means hit-call score of the fitted dose curve at least 0.9, where 1 is the maximum)
Chain of human CYP2A6, CYP2A6 (gene 1548) (P11509 whole entry, looked up): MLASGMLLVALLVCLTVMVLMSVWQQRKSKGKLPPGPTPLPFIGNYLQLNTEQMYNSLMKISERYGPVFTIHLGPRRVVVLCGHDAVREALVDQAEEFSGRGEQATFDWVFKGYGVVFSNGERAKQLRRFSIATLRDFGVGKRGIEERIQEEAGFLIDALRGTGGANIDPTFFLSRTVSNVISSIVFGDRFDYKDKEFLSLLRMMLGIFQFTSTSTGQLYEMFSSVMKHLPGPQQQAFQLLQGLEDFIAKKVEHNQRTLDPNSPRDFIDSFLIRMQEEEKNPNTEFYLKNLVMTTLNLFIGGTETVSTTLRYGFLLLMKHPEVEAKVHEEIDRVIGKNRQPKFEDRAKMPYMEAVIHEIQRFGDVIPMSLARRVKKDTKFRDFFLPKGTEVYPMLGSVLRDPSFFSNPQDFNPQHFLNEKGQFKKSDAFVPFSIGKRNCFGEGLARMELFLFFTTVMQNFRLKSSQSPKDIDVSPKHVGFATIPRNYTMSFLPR
How it was run: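 Fluorescent substrate turnover by recombinant CYP2A6 (insect cell source), 0.5 h read. Screen: 10 uM, duplicate; threshold hits (e.g. 30% inhibition) → singleton concentration-response, top 20 uM. Positive and negative controls on every plate.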

[12] = target: human CYP2B6, CYP2B6 (gene 1555) (UniProt P20813); test: NVS_ADME_hCYP2B6: NovaScreen (NVS) CYP450-related Enzyme Activity (ADME) Assay for human CYP2B6 (AID 2283101; active means hit-call score of the fitted dose curve at least 0.9, where 1 is the maximum)
Chain of human CYP2B6, CYP2B6 (gene 1555) (P20813 whole entry, looked up): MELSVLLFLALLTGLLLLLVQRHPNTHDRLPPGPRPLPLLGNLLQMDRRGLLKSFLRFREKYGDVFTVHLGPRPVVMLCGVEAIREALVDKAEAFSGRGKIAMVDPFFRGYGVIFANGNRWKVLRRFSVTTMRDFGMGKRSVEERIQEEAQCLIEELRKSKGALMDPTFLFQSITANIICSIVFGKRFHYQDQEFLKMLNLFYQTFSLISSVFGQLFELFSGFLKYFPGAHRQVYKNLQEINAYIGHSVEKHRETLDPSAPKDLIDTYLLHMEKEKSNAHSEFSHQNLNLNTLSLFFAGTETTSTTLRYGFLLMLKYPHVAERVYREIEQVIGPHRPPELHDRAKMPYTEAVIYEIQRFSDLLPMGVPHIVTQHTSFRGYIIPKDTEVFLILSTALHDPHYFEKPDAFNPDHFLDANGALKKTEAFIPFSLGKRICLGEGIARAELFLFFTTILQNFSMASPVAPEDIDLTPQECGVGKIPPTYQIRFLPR
How it was run: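 Cell-free recombinant enzyme assay with a fluorogenic substrate; fluorescence intensity read 1 hour after dosing. Loss of signal relative to acetonitrile negative control indicates inhibition. Primary screen run in duplicate at 10 uM, actives then tested in concentration series.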

[13] = target: human CYP1A2, CYP1A2 (gene 1544) (UniProt P05177); test: NVS_ADME_hCYP1A2: NovaScreen (NVS) CYP450-related Enzyme Activity (ADME) Assay for human CYP1A2 (AID 2283102; active means hit-call score of the fitted dose curve at least 0.9, where 1 is the maximum;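 on AC50: potency for inhibition since loss of fluorescence marks reduced CYP1A2 activity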)
Chain of human CYP1A2, CYP1A2 (gene 1544) (P05177 whole entry, looked up): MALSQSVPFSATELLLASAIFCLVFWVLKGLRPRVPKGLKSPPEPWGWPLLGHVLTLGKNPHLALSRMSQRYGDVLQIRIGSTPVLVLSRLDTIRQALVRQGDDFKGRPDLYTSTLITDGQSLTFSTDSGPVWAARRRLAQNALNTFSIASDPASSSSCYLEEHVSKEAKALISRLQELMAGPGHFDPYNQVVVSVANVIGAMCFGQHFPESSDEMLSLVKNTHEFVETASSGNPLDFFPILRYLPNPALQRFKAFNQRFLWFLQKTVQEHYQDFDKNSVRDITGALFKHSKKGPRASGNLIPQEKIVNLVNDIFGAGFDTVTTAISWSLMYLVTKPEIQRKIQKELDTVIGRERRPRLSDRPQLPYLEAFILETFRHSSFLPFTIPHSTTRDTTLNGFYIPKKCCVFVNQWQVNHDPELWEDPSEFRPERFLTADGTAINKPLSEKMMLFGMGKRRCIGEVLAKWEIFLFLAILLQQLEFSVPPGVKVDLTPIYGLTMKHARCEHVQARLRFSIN
How it was run: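 rec. hCYP1A2 (insect cells), cell-free; fluorogenic substrate; 0.5 h; FI read. Baseline = acetonitrile; signal loss = inhibition. 10 uM duplicate primary → conc. series for actives.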

[14] = target: human CYP2D6, CYP2D6 (gene 1565) (UniProt P10635); test: NVS_ADME_hCYP2D6: NovaScreen (NVS) CYP450-related Enzyme Activity (ADME) Assay for human CYP2D6 (AID 2283107; active means hit-call score of the fitted dose curve at least 0.9, where 1 is the maximum)
Chain of human CYP2D6, CYP2D6 (gene 1565) (P10635 whole entry, looked up): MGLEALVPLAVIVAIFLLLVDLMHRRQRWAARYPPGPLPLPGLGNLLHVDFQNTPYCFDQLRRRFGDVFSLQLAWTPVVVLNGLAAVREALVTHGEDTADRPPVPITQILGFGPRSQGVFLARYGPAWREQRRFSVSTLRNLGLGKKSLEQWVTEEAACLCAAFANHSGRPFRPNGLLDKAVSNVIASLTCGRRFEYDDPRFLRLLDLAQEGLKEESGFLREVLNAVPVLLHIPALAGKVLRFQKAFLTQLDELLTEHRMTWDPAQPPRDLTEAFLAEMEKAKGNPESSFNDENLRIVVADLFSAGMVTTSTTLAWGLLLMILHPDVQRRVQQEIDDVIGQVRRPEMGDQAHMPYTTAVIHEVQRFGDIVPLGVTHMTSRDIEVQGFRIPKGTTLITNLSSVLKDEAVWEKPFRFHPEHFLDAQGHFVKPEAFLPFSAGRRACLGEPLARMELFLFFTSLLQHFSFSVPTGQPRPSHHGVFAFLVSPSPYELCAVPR
How it was run: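 Insect-cell recombinant enzyme + fluorogenic substrate, cell-free; 1 h incubation; fluorescence intensity readout. Acetonitrile = neg. ctrl/baseline. Single-point 10 uM, duplicate; follow-up concentration series.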

[15] = target: human CYP2C9, CYP2C9 (gene 1559) (UniProt P11712); test: NVS_ADME_hCYP2C9: NovaScreen (NVS) CYP450-related Enzyme Activity (ADME) Assay for human CYP2C9 (AID 2283108; active means hit-call score of the fitted dose curve at least 0.9, where 1 is the maximum)
Chain of human CYP2C9, CYP2C9 (gene 1559) (P11712 whole entry, looked up): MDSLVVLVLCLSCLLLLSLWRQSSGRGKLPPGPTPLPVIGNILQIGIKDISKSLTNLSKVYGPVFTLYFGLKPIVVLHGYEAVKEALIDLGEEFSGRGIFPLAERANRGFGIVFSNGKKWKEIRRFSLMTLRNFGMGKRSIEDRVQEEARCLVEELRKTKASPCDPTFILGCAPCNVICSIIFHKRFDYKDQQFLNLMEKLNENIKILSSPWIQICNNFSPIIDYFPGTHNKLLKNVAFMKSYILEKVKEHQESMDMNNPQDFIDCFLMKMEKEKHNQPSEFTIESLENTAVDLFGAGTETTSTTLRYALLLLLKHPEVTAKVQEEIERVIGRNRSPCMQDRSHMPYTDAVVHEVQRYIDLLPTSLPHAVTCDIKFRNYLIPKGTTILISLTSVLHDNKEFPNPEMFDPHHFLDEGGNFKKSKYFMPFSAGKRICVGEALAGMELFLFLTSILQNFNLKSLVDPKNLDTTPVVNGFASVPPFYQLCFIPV
How it was run: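 Recombinant human CYP2C9 expressed in SF9 cells, fluorogenic substrate, fluorescence read 0.75 h after dosing. Chemicals first run in duplicate at 10 uM, with actives followed in concentration series; loss of signal versus acetonitrile baseline.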

[16] = target: Cytochrome P450 3A4 (Homo sapiens) (UniProt P08684); test: NVS_ADME_hCYP3A4: NovaScreen (NVS) CYP450-related Enzyme Activity (ADME) Assay for human CYP3A4 (AID 2283110; active means hit-call score of the fitted dose curve at least 0.9, where 1 is the maximum)
Chain of Cytochrome P450 3A4 (Homo sapiens) (P08684 whole entry, looked up): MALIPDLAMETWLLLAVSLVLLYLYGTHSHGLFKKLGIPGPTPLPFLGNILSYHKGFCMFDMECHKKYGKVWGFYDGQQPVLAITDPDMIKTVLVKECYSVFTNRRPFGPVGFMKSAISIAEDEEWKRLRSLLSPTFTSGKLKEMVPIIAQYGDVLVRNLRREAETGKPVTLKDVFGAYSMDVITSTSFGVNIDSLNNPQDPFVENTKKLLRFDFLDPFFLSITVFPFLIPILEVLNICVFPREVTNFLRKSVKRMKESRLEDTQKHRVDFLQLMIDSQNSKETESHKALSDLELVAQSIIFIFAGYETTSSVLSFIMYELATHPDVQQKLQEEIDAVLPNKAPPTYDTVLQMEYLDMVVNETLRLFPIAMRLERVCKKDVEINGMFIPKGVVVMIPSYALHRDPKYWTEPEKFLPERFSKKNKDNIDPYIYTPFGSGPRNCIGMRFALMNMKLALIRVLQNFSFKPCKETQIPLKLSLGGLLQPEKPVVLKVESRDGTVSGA
How it was run: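 Recombinant CYP3A4 from insect cells, fluorescence enzyme read-out, 0.33 h after chemical addition. Acetonitrile = negative control/baseline. Primary HTS: 10 uM in duplicate; actives re-tested in concentration series.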

[17] = target: Cytochrome P450 2C19 (Homo sapiens) (UniProt P33261); test: NVS_ADME_hCYP2C19: NovaScreen (NVS) CYP450-related Enzyme Activity (ADME) Assay for human CYP2C19 (AID 2283113; active means hit-call score of the fitted dose curve at least 0.9, where 1 is the maximum;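 further: potency for inhibition seen as loss of fluorescent signal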)
How it was run: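 Fluorescence intensity was measured 1 hour after chemicals were added to insect-cell-derived recombinant CYP2C19 with fluorogenic substrate. Decreased signal versus acetonitrile control was taken as reduced enzyme activity; initial testing used 10 uM in duplicate.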

[18] = target: human CYP19A1, CYP19A1 (gene 1588) (UniProt P11511); test: NVS_ADME_hCYP19A1: NovaScreen (NVS) CYP450-related Enzyme Activity (ADME) Assay for human CYP19A1 (AID 2283098; active means hit-call score of the fitted dose curve at least 0.9, where 1 is the maximum;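 further: potency for inhibitors seen as loss of fluorescent enzyme signal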)
Chain of human CYP19A1, CYP19A1 (gene 1588) (P11511 whole entry, looked up): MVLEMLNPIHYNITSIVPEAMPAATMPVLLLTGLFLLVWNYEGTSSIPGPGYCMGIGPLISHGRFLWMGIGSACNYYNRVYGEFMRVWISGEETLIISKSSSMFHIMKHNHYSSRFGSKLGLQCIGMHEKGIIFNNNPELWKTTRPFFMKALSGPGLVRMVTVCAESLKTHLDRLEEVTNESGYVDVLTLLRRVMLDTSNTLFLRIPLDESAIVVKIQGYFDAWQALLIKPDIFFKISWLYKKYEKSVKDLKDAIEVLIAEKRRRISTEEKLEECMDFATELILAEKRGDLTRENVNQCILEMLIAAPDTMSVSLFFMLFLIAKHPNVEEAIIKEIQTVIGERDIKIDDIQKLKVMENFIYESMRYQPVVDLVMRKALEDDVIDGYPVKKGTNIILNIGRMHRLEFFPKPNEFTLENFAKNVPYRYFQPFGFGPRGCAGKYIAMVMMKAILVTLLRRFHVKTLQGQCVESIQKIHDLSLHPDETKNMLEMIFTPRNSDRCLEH
How it was run: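 Fluorescence intensity read-out; activity taken as signal loss relative to acetonitrile vehicle. Extracted enzyme, specific substrate, no cells, 0.5 h exposure. Duplicate single-point screen at 10 uM, then concentration–response follow-up for actives.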

Measured: AC50

Chain of E-selectin (Homo sapiens) (P16581 whole entry, looked up): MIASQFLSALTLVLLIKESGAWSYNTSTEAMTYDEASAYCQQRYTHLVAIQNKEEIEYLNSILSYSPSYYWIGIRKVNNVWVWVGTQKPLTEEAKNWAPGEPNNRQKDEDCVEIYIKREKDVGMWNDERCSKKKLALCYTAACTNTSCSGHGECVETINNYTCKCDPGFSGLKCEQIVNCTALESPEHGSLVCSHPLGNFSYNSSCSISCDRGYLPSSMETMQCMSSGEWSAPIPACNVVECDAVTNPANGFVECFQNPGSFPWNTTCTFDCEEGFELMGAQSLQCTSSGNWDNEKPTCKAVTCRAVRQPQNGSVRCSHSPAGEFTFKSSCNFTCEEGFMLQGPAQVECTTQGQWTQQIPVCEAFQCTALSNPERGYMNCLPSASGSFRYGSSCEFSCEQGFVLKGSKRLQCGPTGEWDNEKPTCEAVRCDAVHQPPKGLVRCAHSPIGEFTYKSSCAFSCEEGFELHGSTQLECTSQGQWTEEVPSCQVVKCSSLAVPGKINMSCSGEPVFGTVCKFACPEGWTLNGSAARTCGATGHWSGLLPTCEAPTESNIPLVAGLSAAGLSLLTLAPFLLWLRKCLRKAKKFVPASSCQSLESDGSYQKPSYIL

CC1=CC(=O)CC(C)(C)C1
inactive: [1] | [2] | [3] | [4] | [5] | [6] | [7] | [8] | [9] | [10] | [11]

CCCCC(CC)COC(=O)CCCCCCCCC(=O)OCC(CC)CCCC (stereo unspecified)
inactive: [1] | [2] | [3] | [4] | [5] | [6] | [7] | [8] | [9] | [10]

CNCc1ccc(NC(=O)c2c[nH]c3c2C(=O)CCC3)cc1
inactive: [1] | [2] | [3] | [4] | [5] | [6] | [7] | [8] | [9] | [10]

Nc1ccc(Nc2ccccc2)cc1
inactive: [10]
active: [1] 3.97 µM | [2] 3.97 µM | [3] 3.97 µM | [4] 9.88 µM | [5] 2.72 µM | [6] 15.7 µM | [7] 5.36 µM | [8] 8.78 µM | [9] 14 µM | [12] 4.35 µM | [13] 15.1 µM | [14] 13.8 µM | [15] 16.1 µM | [16] 7.5 µM | [17] 6.51 µM

CC(C)CC(C)(O)C#CC(C)(O)CC(C)C (stereo unspecified)
inactive: [1] | [2] | [3] | [4] | [5] | [6] | [7] | [8] | [9] | [10]

O=C1CCCCCN1
inactive: [1] | [2] | [3] | [4] | [5] | [6] | [7] | [8] | [9] | [10]

CCCCCCc1ccc(O)cc1O
inactive: [13]
active: [1] 33 µM | [2] 30.6 µM | [4] 27.6 µM | [5] 33.6 µM | [6] 36.8 µM | [7] 33.1 µM | [8] 24.4 µM | [9] 31 µM | [18] 4.09 µM | [12] 4.64 µM | [14] 8.17 µM | [15] 10 µM | [17] 4.91 µM

CN(C)c1ccc(Cc2ccc(N(C)C)cc2)cc1
inactive: [1] | [2] | [3] | [4] | [5] | [6] | [7] | [8] | [11]
active: [9] 30.9 µM | [12] 1.02 µM | [17] 0.727 µM

CCC(C)(C)C(=O)O[C@H]1C[C@@H](C)C=C2C=C[C@H](C)[C@H](CC[C@@H]3C[C@@H](O)CC(=O)O3)[C@H]21
inactive: [6]
active: [1] 24.9 µM | [2] 3.99 µM | [4] 20 µM | [5] 0.149 µM | [7] 25.1 µM | [8] 0.149 µM | [9] 6.31 µM
